In all, about 360,000 compounds went through this assay and about 1,400 (0.39%) were called active. Cut-off read from the data, not from the text of the source: active = inhibition above about 5% (passing the limit was not always enough); inactive = the rest. What follows is part of a selection rich in actives, with near analogues and random picks from the rest.

In this test the target is Tyrosine-protein kinase ABL1 (Homo sapiens) + Ras and Rab interactor 1 (Homo sapiens) (UniProt P00519+Q13671). The test can be described thus: disruptors of human Abl and Rin1 association – biochemical, TR-FRET, primary screen (AID 588664). The conditions noted are these: TR-FRET Rin1/Abl binding, at 7.35 µM, stronger effect = higher value. (In TR-FRET formats the signal depends on donor and acceptor labels being close together.)
Tyrosine-protein kinase ABL1 (Homo sapiens) + Ras and Rab interactor 1 (Homo sapiens), sequence (P00519 whole entry, looked up): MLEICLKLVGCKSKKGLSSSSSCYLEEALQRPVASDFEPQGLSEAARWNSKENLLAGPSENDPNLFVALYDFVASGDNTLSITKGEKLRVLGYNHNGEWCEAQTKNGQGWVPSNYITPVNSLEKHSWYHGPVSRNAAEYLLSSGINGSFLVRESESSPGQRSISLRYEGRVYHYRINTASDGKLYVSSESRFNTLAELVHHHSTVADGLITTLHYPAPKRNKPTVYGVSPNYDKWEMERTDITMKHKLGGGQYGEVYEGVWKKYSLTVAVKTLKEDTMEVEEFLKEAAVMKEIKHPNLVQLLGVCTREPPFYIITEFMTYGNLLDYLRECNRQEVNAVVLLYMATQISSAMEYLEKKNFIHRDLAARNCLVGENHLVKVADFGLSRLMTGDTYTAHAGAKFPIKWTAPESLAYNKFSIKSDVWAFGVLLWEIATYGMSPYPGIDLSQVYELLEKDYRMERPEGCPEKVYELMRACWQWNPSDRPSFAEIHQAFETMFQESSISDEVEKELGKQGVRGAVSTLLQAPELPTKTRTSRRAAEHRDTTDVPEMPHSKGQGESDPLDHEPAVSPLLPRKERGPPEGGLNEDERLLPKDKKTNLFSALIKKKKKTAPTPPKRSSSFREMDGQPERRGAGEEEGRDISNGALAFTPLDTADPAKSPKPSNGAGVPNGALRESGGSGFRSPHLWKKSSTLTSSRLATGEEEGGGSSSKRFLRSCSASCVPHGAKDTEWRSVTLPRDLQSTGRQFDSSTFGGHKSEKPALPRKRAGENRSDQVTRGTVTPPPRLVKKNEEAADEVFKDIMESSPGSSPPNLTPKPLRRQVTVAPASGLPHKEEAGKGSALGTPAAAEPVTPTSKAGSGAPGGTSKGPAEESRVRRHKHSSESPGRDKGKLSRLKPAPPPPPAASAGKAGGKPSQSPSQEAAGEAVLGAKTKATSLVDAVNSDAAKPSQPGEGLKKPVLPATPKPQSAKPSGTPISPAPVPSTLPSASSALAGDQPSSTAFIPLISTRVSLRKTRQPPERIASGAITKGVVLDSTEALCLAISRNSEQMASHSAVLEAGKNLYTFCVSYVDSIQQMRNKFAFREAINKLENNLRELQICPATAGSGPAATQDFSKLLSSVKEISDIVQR
Tyrosine-protein kinase ABL1 (Homo sapiens) + Ras and Rab interactor 1 (Homo sapiens), sequence (Q13671 whole entry, looked up): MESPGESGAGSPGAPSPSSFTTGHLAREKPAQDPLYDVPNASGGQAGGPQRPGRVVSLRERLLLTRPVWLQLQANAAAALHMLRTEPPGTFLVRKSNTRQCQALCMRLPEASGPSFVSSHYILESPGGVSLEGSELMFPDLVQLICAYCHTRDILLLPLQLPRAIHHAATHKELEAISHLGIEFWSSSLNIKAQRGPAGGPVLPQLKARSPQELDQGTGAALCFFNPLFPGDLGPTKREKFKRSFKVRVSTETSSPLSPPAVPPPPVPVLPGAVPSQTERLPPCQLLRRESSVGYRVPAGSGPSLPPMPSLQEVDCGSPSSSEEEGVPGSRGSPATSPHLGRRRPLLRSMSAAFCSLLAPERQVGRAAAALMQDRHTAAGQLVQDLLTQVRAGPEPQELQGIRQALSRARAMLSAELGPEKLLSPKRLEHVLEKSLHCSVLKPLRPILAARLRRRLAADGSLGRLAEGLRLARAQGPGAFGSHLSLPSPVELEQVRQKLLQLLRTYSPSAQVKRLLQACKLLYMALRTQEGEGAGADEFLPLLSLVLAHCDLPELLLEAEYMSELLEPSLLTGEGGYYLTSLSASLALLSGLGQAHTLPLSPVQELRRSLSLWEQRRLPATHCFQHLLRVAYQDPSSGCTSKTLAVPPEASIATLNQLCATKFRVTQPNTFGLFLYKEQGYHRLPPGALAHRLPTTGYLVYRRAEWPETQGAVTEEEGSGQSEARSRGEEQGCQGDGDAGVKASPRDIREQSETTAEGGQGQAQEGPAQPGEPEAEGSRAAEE
On to `Cc1ccc(NC(=O)OCCNC(=O)c2ccncc2)cc1`, for which the inhibition is 1.62% (inactive).

Turning to `CCN(Cc1ccccc1)C(=O)CCS(=O)(=O)c1ccc2c(c1)oc(=O)n2C`, the inhibition was -4.23% (inactive).

Regarding `COc1cc(C(=O)N/C(=C\c2cn(C)c3ccccc23)C(=O)N2CCOCC2)cc(OC)c1OC`, the inhibition was 3.65% (inactive). Under `O=c1c2ccccc2ccc2ccc(P(=O)(O)O)cc12` stands 0.55% (inactive); under `CCOc1ccc(N(CC)S(=O)(=O)c2cccc3nsnc23)cc1`, -2.8% (inactive); under `NC1=CC(=O)C(=O)c2cccnc21`, 17.2% (active). The figure for `CN1CCN(C(CNS(=O)(=O)c2cccs2)c2cccnc2)CC1` (stereo unspecified) is 1.76% (inactive); for `CC(C)Cn1c(N2CCN(C(=O)/C=C/c3ccccc3)CC2)nc2ccccc21` it is 0.97% (inactive). The figure for `CCCn1c(N)c(C(=O)CSc2nnc(Cc3cccs3)n2C2CC2)c(=O)[nH]c1=O` is 2.22% (inactive).

Take `CC(C)CNS(=O)(=O)c1ccc(C(=O)Nc2ccc3c(c2)OCO3)cc1`: the inhibition is 12.8% (active). As for `CCOC(=O)N1CCN(C(=O)c2cn(C)c3ccc(S(=O)(=O)N(CC)CC)cc3c2=O)CC1`, the inhibition is -0.08% (inactive). Under `O=c1cc(CO)oc(CN2CCC(Cc3ccccc3)CC2)c1O` stands 30.9% (active); under `OCC(CO)(CO)NCc1ccc(-c2ccccc2)cc1`, -1.05% (inactive). Regarding `Cc1cc(C)n(CCNCc2c(C(=O)N3C[C@@H](C)O[C@@H](C)C3)nc3ccc(Cl)cn23)n1`, the inhibition is 5.28% (inactive). The figure for `CN(C1CCS(=O)(=O)C1)S(=O)(=O)c1ccc2ccccc2c1` (stereo unspecified) is 0.18% (inactive). In the case of `CC(=O)c1cccc(NC(=O)C2CCN(C(=O)c3ccccc3Cl)CC2)c1`, the inhibition was -0.65% (inactive). For `Cc1cccc(N)c1SC1CCCCC1O` (stereo unspecified), the inhibition is -2.16% (inactive). As for `Cc1nn(C)cc1S(=O)(=O)N1CCN(c2ccc(F)cc2)CC1`, the inhibition was 1.17% (inactive). Under `COc1cc(CNc2ncnc3c2ncn3[C@H]2CN(Cc3cccs3)C[C@@H](CO)O2)cc(OC)c1OC` stands 3.5% (inactive); under `CN(C)c1ccc(N/C=C/C(=O)C(F)(F)F)cc1`, 7.5% (active); under `COCCNC(=O)COc1ccc(N(C)S(=O)(=O)c2ccc3ccccc3c2)cc1`, 1.04% (inactive).

With `CCCS(=O)(=O)Nc1c(C(=O)O)[nH]c2ccccc12`, the inhibition is 0.58% (inactive). `CCc1cc2c(NC3CCCC3)ncnc2s1`: the inhibition was -2.86% (inactive). The figure for `CCOc1cc(C(=S)N2CCOCC2)ccc1O` is -1.01% (inactive); for `C=CCn1c2ccccc2c2nnc(SCc3[nH]c(=O)[nH]c3C(=O)CCCCC(=O)OCC)nc21` it is 59.4% (active). Under `COc1ccc(N2C(=O)C3CCCN3C2c2cccs2)cc1` (stereo unspecified) stands 7.79% (active); under `CNC(=S)NNC(=O)c1ccc(N(C)C)cc1`, 0.47% (inactive); under `COc1ccc(NC(=O)CSCc2ccc([N+](=O)[O-])cc2)cc1OC`, 0.28% (inactive).

Consider `Cc1ccccc1CN1CCN(CC(=O)NCc2ccccn2)C1=O`, for which the inhibition is -1.59% (inactive). The figure for `Cc1ccccc1CN1C[C@@H]2C[C@@H](c3ccc4nsnc4c3)N3CCC[C@@]23C1=O` is 8.18% (active); for `Cn1cc(CN2CCCC(CO)C2)c(-c2ccc(Oc3ccccc3)cc2)n1` (stereo unspecified) it is 1.99% (inactive). The figure for `C=CCc1cc(C)ccc1OCCCn1ccnc1` is 0.39% (inactive); for `Cc1ccccc1N1CCN(CC(=O)NCc2ccc(Cl)cc2)CC1` it is 1.14% (inactive); for `CCOC(=O)N1CCC(c2cc(=O)n(-c3ccccc3)[nH]2)CC1` it is 11.4% (active). The figure for `COc1ccccc1C(CNC(=O)c1ccc(C)c(S(=O)(=O)N2CCCCC2)c1)N(C)C` (stereo unspecified) is 1.36% (inactive); for `Oc1ccc2ccc3cccc[n+]3c2c1` it is -21.5% (inactive); for `COCCNc1nc(-n2nc(C)cc2C)nc2sc3c(c12)CCCC3` it is -2.91% (inactive).

Turning to `O=C(CSc1nc(C2CC2)nc2ccccc12)Nc1cccc(O)c1`, the inhibition was -0.76% (inactive). Under `O=Nc1c(O)cc(O)c2ccccc12` stands 12.5% (active); under `CCOC(=O)C1=C(COC(=O)[C@H](C)NS(=O)(=O)c2ccccc2F)NC(=O)NC1C` (stereo partly specified), 2.47% (inactive); under `Cc1cc(=O)n2nc(N3CCCC(C(=O)N4CCN(C)CC4)C3)sc2n1` (stereo unspecified), 1.05% (inactive). As to `CC(C)(C)c1ccc(Cn2nnc3c(=O)[nH]c(C4CCCN(C(=O)c5ccco5)C4)nc32)cc1` (stereo unspecified), the inhibition is 0.48% (inactive). As to `Cc1ccccc1C(=O)N1CCC(C(=O)Nc2ccc(S(=O)(=O)N(C)C(C)C)cc2)CC1`, the inhibition is 14.6% (active). The figure for `Cc1ccc(S(=O)(=O)NCCC(=O)NNC(=O)C2COc3ccccc3O2)cc1` (stereo unspecified) is -0.47% (inactive); for `C[C@H](NC(=O)[C@@H]1Cc2ccccc2CN1C(=O)OC(C)(C)C)C(=O)NC1CCCC1` it is -1% (inactive). The figure for `O=C(NC(c1ccc(Cl)cc1)c1cnccn1)C1CCN(Cc2ccc(Cl)cc2)CC1` (stereo unspecified) is -1.67% (inactive). In the case of `CCOC(=O)N1CCN(C(=O)C2CCCN(c3ncnc4c3sc3cccc(F)c34)C2)CC1` (stereo unspecified), the inhibition was 6.58% (active). On to `COc1ccc(C)cc1NC(=S)N1CCOCC1`, for which the inhibition is -0.53% (inactive). Under `CC(C)(C)NC(=O)NC(=O)COC(=O)Cn1c(C(F)(F)F)nc2ccccc21` stands 2.76% (inactive); under `Cc1cccc(C)c1NC(=O)CNC(=O)c1ccc2c(c1)OCCO2`, 1.15% (inactive). Under `COc1ccc(CCC(=O)Nc2ccc(Cl)c(S(=O)(=O)N3CCOCC3)c2)cc1OC` stands 0.12% (inactive).

Consider `CCOc1ccc(S(=O)(=O)N2CCCCC2)cc1NC(=O)CN1CCCC1c1cccs1` (stereo unspecified), for which the inhibition is 8.67% (active).

As for `Cc1ccc(-n2c(SCC(=O)NCc3ccc4c(c3)OCO4)nnc2-c2cccnc2)c(C)c1`, the inhibition is 8.97% (active).

On to `O=C(NCCc1ccc(C(F)(F)F)cc1)c1ccc2c(c1)OCO2`, for which the inhibition is -1% (inactive). Under `CC(C)CCC(=O)Nc1cc(S(=O)(=O)N2CCOCC2)ccc1N1CCCC1` stands -1.79% (inactive). As to `CN(C(=O)c1cccc(NC(=O)Cc2cccc(NC(=O)C3CCCN(C(=O)C4CC4)C3)c2)c1)C1CCC1` (stereo unspecified), the inhibition was 1.65% (inactive).

As a reminder, the inhibition is the change of the read-out against control, counted positive when it falls.

The values are drawn from PubChem BioAssay AID588664 (The Scripps Research Institute Molecular Screening Center, 2011).
